# High-throughput results deposited in PubChem by several laboratories.
# Hits are enriched below; roughly 4.7% of the tested compounds scored in any of these assays.
# ADAM17 inh: inhibits human ADAM17 | P78536 | recombinant ADAM17, EDANS/DABCYL FRET peptide cleavage | inhibition, % at 6.95 µM | 370,000 compounds, 0.83% hits | AID 720648;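 active = inhibition above the mean of compounds lying between control limits plus 3 SD, set per campaign, cut at about 8.5% in these data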;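 also: 0% = DMSO-only wells as the low control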
# proKLK7 act: activators of human kallikrein-7 zymogen; purified proKLK7, EDANS-DABCYL substrate fluorescence; 100% is mature enzyme control, 0% vehicle; activation, % at 7 µM; 370,000 compounds, 0.9% hits; AID 652039;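 active = activation above the mean of all tested compounds plus 3 SD, computed per campaign excluding outliers beyond control limits, cut at about 13% in these data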
# rCAG binder: r(CAG) repeat RNA binding; TO-PRO-1 dye displacement fluorescence; inhibition, % at 3 µM; 370,000 compounds, 1.3% hits; AID 651821;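 active = inhibition above the plate cutoff, the mean of all test compounds on that plate plus 3 SD, cut at about 35% in these data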;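 also: 0% = DMSO alone and 100% = 100 µM mitoxantrone as full dye displacement; higher means more dye released from RNA so lower well fluorescence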
# MPTP inh: inhibitors of mitochondrial permeability transition pore; isolated mouse mitochondria, Ca2+ swelling absorbance, 30 min; inhibition, % at 10 µM; 360,000 compounds, 1.4% hits; AID 602449;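 active = inhibition of 50% or more, scaled per plate between neutral and stimulator controls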;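 also: 0% = DMSO wells given calcium and 100% = 1 mM EGTA wells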
# ADAM10 inh: inhibitors of human ADAM10 | O14672 | inhibition, % at 7 µM | 370,000 compounds, 0.62% hits | recombinant ADAM10, EDANS/DABCYL FRET peptide cleavage, 3 h;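 active = inhibition above a per-campaign cutoff equal to the mean of compounds falling between control-based bounds plus 3 SD, cut at about 20% in these data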;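 also: 0% = DMSO wells while the 100% control is not disclosed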
# Pemphigus Ab inh: human desmoglein-3 autoantibody binding inhibition. DSG3-coupled beads, scFv-anti-DSG3-GFP binding, flow cytometry; hits give low values. P32926. AID 588358. binding (percent of control), % at 10 µM. 310,000 compounds, 0.48% hits;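 active = binding more than 3 SD below its plate's average and above zero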;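 also: hits lower antibody fragment binding to DSG3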
# rCAG bind conf: r(CAG) RNA repeat binding, confirmation. TO-PRO-1 dye displacement fluorescence. inhibition, % at 3 µM. 4,300 compounds, 70% hits. AID 652065. shares compounds with rCAG binder;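 active = inhibition above a per-plate cutoff, the mean inhibition of sample wells plus 3 SD, cut at about 35% in these data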;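 also: loss of TO-PRO-1 fluorescence as compound displaces dye from 1x1 AA loop RNA; 0% = DMSO only wells and 100% = 100 µM mitoxantrone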
# DNA CAG counter: disrupts DNA CAG TO-PRO-1 complex, flagging rCAG hits; shares compounds with rCAG binder; d(CAG) DNA oligo TO-PRO-1 dye displacement, fluorescence; inhibition, % at 3 µM; 4,300 compounds, 94% hits;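 active = inhibition above its plate's cutoff, the mean test-well inhibition plus 3 SD, cut at about 4.8% in these data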;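 also: 0% = DNA dye mix with DMSO and 100% = 100 µM mitoxantrone; hits displace the dye from DNA and so lower well fluorescence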
# dCAG dye DR: disrupts DNA CAG TO-PRO-1 complex in dose response; shares compounds with rCAG binder; DNA CAG/GTC duplex TO-PRO-1 dye displacement fluorescence; IC50, µM; 250 compounds, 20% hits; AID 686960; in the data active = IC50 below about 10 µM
# The depositor's hits bear a star; i = inactive; / = no result shown.
SMILES,ADAM17 inh,proKLK7 act,rCAG binder,MPTP inh,ADAM10 inh,Pemphigus Ab inh,rCAG bind conf,DNA CAG counter,others
CCC[C@@H](CNC)NC[C@H](Cc1ccccc1)NCCCCc1ccccc1,-4.1,-0.5,10.5,7.6,-3.1,99.5,/,/,
O=C(O)COc1ccccc1/C=N/Nc1ccc(S(=O)(=O)Nc2ccc(Cl)cc2)cc1[N+](=O)[O-],3.6,0.2,84.3*,0.6,3.6,98.9,90.9*,70.1*,
CC(/C=C1\SC(=S)N(CCC(=O)Nc2cccc(C(=O)O)c2)C1=O)=C\c1ccccc1,-1.5,-0.8,37.0*,2.0,6.9,105.7,88.1*,62.2*,
Oc1ccc(C2Nc3cccc4cccc(c34)N2)c(O)c1,-7.3,0.2,75.4*,3.1,-7.7,98.5,64.5*,44.2*,
Cc1ccc(-n2c(SCC(=O)Nc3cccc4ccccc34)nnc2-c2cccs2)cc1,2.5,-0.2,5.3,/,6.1,/,/,/,
COc1cc(/C=C2\S/C(=N/S(=O)(=O)c3ccc(C)cc3)NC2=O)c([N+](=O)[O-])cc1OC,0.2,1.2,85.5*,7.6,5.6,100.0,84.0*,51.0*,
Cc1cc(/C=N/NC(=O)C(O)(c2ccccc2)c2ccccc2)c(C)n1-c1ccc(C(=O)O)cc1,5.1,-1.2,35.2*,-0.5,-8.4,84.4,28.1,11.6*,
Cc1ccc(-n2c(SCC(=O)Nc3ccc(S(=O)(=O)Nc4cc(C)nc(C)n4)cc3)nnc2-c2ccc(C(C)(C)C)cc2)cc1,7.4,-0.4,43.7*,/,12.1,/,41.7*,16.3*,
CC(C)CN1C(=O)C[C@@]2(C(=O)N(C)c3ccc(NC(=O)C(C)(C)C)cc32)C1c1ccccc1 (some centres undefined),-4.0,-0.4,-0.9,/,-2.7,/,/,/,
CCOc1ccc2nc(NS(=O)(=O)c3ccc4c(c3)n(C)c(=O)n4C)sc2c1,-2.4,-0.1,44.1*,8.9,-2.1,88.6,25.9,8.3*,
O=C(Nc1ccc(S(=O)(=O)Nc2ncccn2)cc1)c1ccccc1NS(=O)(=O)c1ccc(F)cc1,-19.1,-0.5,59.8*,-0.1,-27.4,87.4,29.1,6.5*,
CC(=O)Nc1ccc(C(=O)/C=C/c2ccco2)cc1,-0.1,-0.5,35.0*,0.8,5.6,87.5,25.4,12.7*,
COc1cc(C=O)ccc1OC(=O)Nc1ccccc1,3.6,0.4,1.1,-0.3,14.5,102.2,/,/,
Cc1ccc(S(=O)(=O)/N=C2\C=C(Nc3cccc(C(=O)O)c3)C(=O)c3ccccc32)cc1,-1.6,-0.1,47.1*,12.9,-2.3,106.6,16.1,4.7*,
C[C@@H]1O[C@H](C2CCCCC2)Cc2[nH][nH]c(=O)c21,-3.9,-0.3,5.8,-1.2,-2.8,/,/,/,
CC(=O)Nc1ccc(S(=O)(=O)Nc2nc3ccccc3nc2Nc2ccc(C(=O)O)c(O)c2)cc1,-7.2,5.7,47.2*,0.5,-29.7,114.7,44.9*,12.6*,
C=CCCC1CN(Cc2ccc(OC)cc2)S(=O)(=O)c2c(cccc2N(C)S(=O)(=O)c2ccc(C)cc2)O1 (centres undefined),-1.0,-0.2,5.7,/,-1.8,/,/,/,
COc1cc2c(cc1NC(=O)CCC(=O)O)oc1ccccc12,-0.6,-0.3,10.8,-0.6,-11.9,102.9,/,/,
O=S(=O)(Nc1cc(Cl)ccc1-n1cncn1)c1ccccc1Cl,-2.9,-0.3,13.8,2.6,-14.4,105.5,/,/,
Cc1ccccc1S(=O)(=O)NC(=O)C1(C)CCN1C(=O)c1ccccc1CCc1ccccc1 (centres undefined),-4.0,0.3,49.6*,1.4,-7.0,/,41.4*,10.0*,
COc1cc(COc2ccc3c(C)c(CCC(=O)O)c(=O)oc3c2)cc(OC)c1OC,-45.8,-1.6,12.1,-0.7,-121.0,92.4,/,/,
COc1ccc(S[C@]2(C(=O)N3CCOCC3)CC(=O)N(C(=O)CCc3ccccc3)[C@@H]2c2ccc(OC)cc2)cc1,6.7,0.7,8.5,/,15.3,/,/,/,
COC(=O)c1c(NS(=O)(=O)Cc2ccccc2)sc2c1CCCC2,3.0,-0.1,48.0*,2.8,5.7,124.7,46.6*,15.8*,
O=C(CSc1nnc(-c2ccccc2)n1-c1ccccc1)Nc1ccc(Oc2ccccc2)cc1,-1.0,0.2,7.8,/,-4.2,/,/,/,
O=C(NC(=S)Nc1nc(-c2ccccc2)cs1)c1cccnc1,-0.1,-0.2,6.3,1.9,4.5,106.5,/,/,
SMILES,ADAM17 inh,proKLK7 act,rCAG binder,MPTP inh,ADAM10 inh,Pemphigus Ab inh,rCAG bind conf,DNA CAG counter,others
O=C(O)C1CC=CCC1C(=O)Nc1ccc(S(=O)(=O)N2CCCc3ccccc32)cc1 (centres undefined),3.8,0.4,36.2*,1.6,0.3,114.3,36.8*,9.1*,
COC(=O)[C@]12C[C@H](CC(=O)N3CCN(C(=O)c4ccco4)CC3)C(=O)N(Cc3ccccc3)C1=C[C@H](C(C)(C)C)O[C@@H]2C,1.3,0.4,2.3,/,4.9,/,/,/,
COc1cc(C(=O)Nc2scc(-c3ccc(Br)cc3)c2C(=O)O)cc(OC)c1OC,-0.8,0.3,39.4*,1.9,7.0,106.4,85.5*,53.3*,
Cc1noc(NS(=O)(=O)c2ccc(NC(=O)c3ccc(N4C(=O)c5ccccc5C4=O)cc3)cc2)c1C,-1.4,-0.6,73.5*,-0.2,2.8,99.0,59.0*,25.5*,
COCCNC(=O)C1Nc2ccc(C(F)(F)F)cc2C2C=CCC12 (centres undefined),-10.6,0.6,44.3*,-0.4,-40.3,95.8,1.9,2.0,
CN1C(=O)NC(c2ccccc2)C2=C1CN(c1cccc(C(F)(F)F)c1)C2=O (centres undefined),-4.5,0.4,48.7*,-0.3,-10.9,102.2,2.9,-0.1,
Cc1ccc(-c2csc(NC(=O)c3ccccc3Cl)c2C(=O)O)cc1,-1.5,0.2,46.0*,1.2,-1.8,93.5,31.8,7.5*,
O=C(N/N=C/c1cc(Cl)cc([N+](=O)[O-])c1O)c1cccc(S(=O)(=O)N2CCOCC2)c1,0.7,-0.9,68.1*,0.0,7.6,104.3,56.3*,20.2*,
Cc1ccc(S(=O)(=O)Nc2nc(-c3ccccc3)cs2)cc1,-4.0,-0.1,39.5*,0.8,-6.0,114.4,25.7,6.1*,
Cc1ccc([C@H]2C(C(=O)O)=CC[C@@H](c3cccs3)N2S(=O)(=O)c2ccc(C)cc2)cc1,-1.9,0.4,61.2*,0.1,-17.5,110.8,47.7*,16.7*,
Cc1ccc(S(=O)(=O)/N=C2/NC(=O)/C(=C/c3ccccc3)S2)cc1,1.9,-0.1,83.8*,18.5,2.3,99.8,70.7*,29.7*,dCAG dye DR=4.89*
O=c1ccc(-c2ccc(S(=O)(=O)Nc3ccccc3Cl)o2)n[nH]1,-5.7,-0.4,7.0,-0.3,-2.9,105.0,/,/,
Cc1ccc2c(c1C)C(=O)C(=O)N2,2.0,0.2,1.6,-0.6,-11.5,/,/,/,
